Experimental data as given in PubChem BioAssay (NCI).
This is part of a sample that, as a whole, favours compounds with a hit. Of some 83,000 tested, about 20% had one in any assay.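 96-well plates, one dose, 48 hours. Percent growth reported; active if below 10.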 Calls of active or inactive are those of the source.

system: A498 renal; experiment: NCI-60 one-dose screen, 48 h (100 = growth as untreated, 0 = no growth, -100 = all killed); settings: 10 µM unless noted
Description: Growth inhibition of the A498 human tumor cell line is measured as a screen for anti-cancer activity. Cells are grown in 96 well plates and exposed to the test compound for 48 hours. Compounds are tested at a single concentration, which is 10^-5 M for most compounds. The reported endpoint is percent growth (GI% or GIPRCNT), where numbers from 0 - 100% represent growth inhibition, and numbers from -100% - 0 represent cell death. For example, a value of 40 represents 60% growth inhibition. A value of 0 means no net growth occurred over the course of the experiment. A value of -40 indicates 40% of cells at the beginning of the experiment died by the end of the experiment. A value of -100 means all cells are dead at the end of the experiment.
NCI-60 Human Tumor Cell Lines Screen was performed using the standard one-dose NCI protocol, which is described in more detail at https://dtp.cancer.gov/discovery_development/nci-60/default.htm.
Compounds with GIPRCNT values below 10 were considered active. Activity score was based on GIPRCNT using the following formula: […]
Score is 0 for GIPRCNT values of 100 or above, 50 for GIPRCNT values of 0, and 100 for GIPRCNT values of -100.

| Compound | growth |
| --- | --- |
| CCCCN(CCCC)c1ccc(C(=O)O)cc1 | 98.2% (inactive) |
| Nc1cc(N)c2nc(NCCc3ccc(Cl)c(Cl)c3)cnc2c1 | 88.2% (inactive) |
| Oc1ccccc1/C=N/N=C/c1c(O)ccc2ccccc12 | 123% (inactive) |
| CC([C@H]1CC=C2C3CCC4=C[C@@H](N(C)C)CC[C@]4(C)C3CC[C@@]21C)N(C)C (stereo not given in full) | 96.4% (inactive) |
| Nc1nc2c(c3cnccc13)C(c1cccc(Br)c1)Cc1cnccc1-2 (stereo not given) | -10.6% (active) |
| CCOC(=O)C1=NN(c2ccccc2)C2=NC(=O)/C(=C\c3cn(-c4ccccc4)nc3-c3cc4ccccc4o3)C(=O)N12 | 112% (inactive) |
| COc1ccc(Cn2cc3c(c2-c2ccccc2)CCc2cnoc2-3)cc1OC | 18.5% (inactive) |
| Clc1ccc(N/N=C/c2ccccn2)nc1 | -3.65% (active) |
| CC(=O)OC1/C=C\CC/C=C\C1 (stereo not given) | 86.9% (inactive) |
| C/C(=C\c1ccc2ccccc2c1)[N+](=O)[O-] | 103% (inactive) |
| CC(=O)Nc1nc(C)c(C(=O)N/N=C/N2CCOCC2)s1 | 110% (inactive) |
| O=C(N/N=C/c1ccccc1Cl)c1cccc2ccccc12 | 85.4% (inactive) |
| Cc1ccc(C(=O)Nc2ccc(CN3CCN(C)CC3)c(C(F)(F)F)c2)cc1C#Cc1cnc(N)c2ccc(F)cc12 | -69.9% (active) |
| C=C(C)[C@@H]1CC[C@]2(COC(=O)c3ccccc3C(=O)O)CC[C@]3(C)[C@H](CC[C@@H]4[C@@]5(C)CCCNC(C)(C)[C@@H]5CC[C@]43C)[C@@H]12 | 113% (inactive) |
| COc1cc(CCNc2cnc3cc(N)cc(N)c3n2)cc(OC)c1 | 107% (inactive) |
| COC(=O)c1ccc2[nH]c(O)c(C(=Nc3ccc(N(C)C(=O)CN4CCN(C)CC4)cc3)c3ccc4c(c3)OCO4)c2c1 | -19.1% (active) |
| CNc1ccc(Nc2ccc(S(=O)(=O)O)cc2)c2c1C(=O)c1ccccc1C2=O | 113% (inactive) |
| CCOC(=O)c1cc(C(=O)c2ccc(Br)cc2)n2cc(C)cc(C)c12 | 78.4% (inactive) |
| COc1ccc2cn3c4ccc(O)cc4[nH]c(=O)c3c2c1 | 24.5% (inactive) |
| CCOc1ccc(Br)cc1/C=C(\C#N)c1ccc([N+](=O)[O-])cc1 | 80.2% (inactive) |

| Compound | growth |
| --- | --- |
| CC(=O)Nc1nc(C)c(C(=O)NNC(=O)Nc2ccccc2)s1 | 90.7% (inactive) |
| O=C(N/N=C/c1coc2ccccc2c1=O)c1cc2oc(-c3ccccc3)cc2[nH]1 | 101% (inactive) |
| CC(O)CN(CC(C)O)N(CC(C)O)CC(C)O (stereo not given) | 104% (inactive) |
| OCCN1CCN(CC/C=C2/c3ccccc3Sc3ccc(C(F)(F)F)cc32)CC1 | 79.2% (inactive) |
| O=C(Nc1ccccc1)Nc1ccc(Nc2ncnc3sc4c(c23)CCCC4)cc1 | 83.4% (inactive) |
| O=C(Nc1cccc2[nH]c(C(F)(F)F)nc12)c1ccc(F)cc1 | 19% (inactive) |
| O=Nc1ccc(O)c2ccccc12 | 118% (inactive) |
| c1ccc2[nH]c(-c3ccc(OCCCCCOc4ccc(-c5nc6ccccc6[nH]5)cc4)cc3)nc2c1 | 143% (inactive) |
| CC(=O)/C(=C\c1c(-c2ccccc2)[nH]c2ccccc12)S(=O)(=O)c1ccccc1 | 41.4% (inactive) |
| NCCCOc1cc2ccccc2cc1C(=O)Nc1ccc(Cl)cc1OC(=O)c1cc2ccccc2cc1OCCCN | -96.1% (active) |
| COc1ccc(CN2C(=O)/C(=C\C(=O)c3ccc(OCCN4CCCCC4)cc3)c3ccccc32)cc1 | 88.4% (inactive) |
| c1ccc(Nc2ncc3c(n2)-c2cccn2CC3)cc1 | 75.5% (inactive) |
| O=c1c(N=Nc2nccs2)c(-c2ccccc2)[nH]n1-c1nc(-c2ccccc2)cs1 | 28.6% (inactive) |
| O=C1C=C(OCC=C(C(F)(F)F)C(F)(F)F)c2ccccc2C1=O | 80.9% (inactive) |
| CC1(c2ccc(Br)cc2)NC(=O)NC1=O (stereo not given) | 99.5% (inactive) |
| COc1ccc(-c2nnc(SCC(=O)Nc3ccc(C(=O)/C=C/c4cc(OC)c(OC)c(OC)c4)cc3)n2-c2ccccc2)cc1OC | -69.7% [100 µM] (active) |
| CCC(CCCN1C(=O)c2ccccc2C1=O)Nc1cc(OC)cc2c(C)ccnc12 (stereo not given) | 60% (inactive) |
| Cc1ccc(S(=O)(=O)NC(CCC(=O)Nc2ccccc2)C(=O)Nc2ccccc2)cc1 (stereo not given) | -20.7% (active) |
| COc1cc(-c2nn(-c3ccc(NC(=O)Nc4ccc(Cl)c(C(F)(F)F)c4)cc3)cc2-c2ccncc2)ccc1Cl | 6.77% (active) |
| N=C(N)c1ccc(-c2ccc(-c3ccc(F)cc3)s2)cc1 | -87.8% (active) |
